# From PubChem BioAssay (NCATS)
# Results filed as inconclusive are left out. Entries that show only a call come without a potency. A number with no mark means an inactive call. The source made the active and inactive calls. The call rests on the fitted dose curve; in most records, active means well fitted curve in the direction sought with a large enough effect; inconclusive means small, poorly fitted or top-dose-only effect, or another doubt; inactive means no such curve, though single readings can be large; an effect the other way counts as inactive or inconclusive.
# Assays:
# [1] = target: Aldehyde dehydrogenase, mitochondrial (Homo sapiens) (UniProt P05091); assay: qHTS for Inhibitors of the Aldehyde Dehydrogenase Family (ALDH2) Primary screen (AID 2061308); further: nearly all actives have a fitted effect of over 55% in size
# [2] = target: Retinaldehyde dehydrogenase 3 (Homo sapiens) (UniProt P47895); assay: qHTS for Inhibitors of the Aldehyde Dehydrogenase Family (ALDH1A3) Confirmatory screens (AID 2061311); further: nearly all actives have a fitted effect of over 60% in size
# [3] = target: Retinal dehydrogenase 2 (Homo sapiens) (UniProt O94788); assay: qHTS for Inhibitors of the Aldehyde Dehydrogenase Family (ALDH1A2) Confirmation screens (AID 2061314); further: nearly all actives have a fitted effect of over 65% in size
# [4] = target: Retinaldehyde dehydrogenase 3 (Homo sapiens) (UniProt P47895); assay: qHTS for Inhibitors of the Aldehyde Dehydrogenase Family (ALDH1A3) Primary screen (AID 2061315)
# [5] = target: Aldehyde dehydrogenase 1A1 (Homo sapiens) (UniProt P00352); assay: qHTS for Inhibitors of the Aldehyde Dehydrogenase Family (ALDH1A1) Confirmatory screens (AID 2061316); further: nearly all actives have a fitted effect of over 65% in size
# [6] = target: Retinaldehyde dehydrogenase 3 (Homo sapiens) (UniProt P47895); assay: qHTS for Inhibitors of the Aldehyde Dehydrogenase Family (ALDH1A3) Validation screen (AID 2061312); further: nearly all actives have a fitted effect of over 45% in size
# Potency means the concentration at half of the fitted maximal effect.
smiles,measurement,setting,value
Cc1ccc(S(=O)(=O)Nc2cccc3ccc[n+](C)c23)cc1,Potency,[1],inactive
same,Potency,[2],10.1 µM (active)
same,Potency,[3],25.2 µM (active)
same,Potency,[4],inactive
O=[S+]([O-])(Nc1nccs1)c1ccc(NCc2cc(F)cc(Cl)c2O)cc1,Potency,[1],inactive
same,Potency,[2],inactive
same,Potency,[3],inactive
same,Potency,[4],inactive
COc1ccc(NC(=O)Nc2ccc(-c3nc4ccccc4[nH]3)cc2)cc1OC,Potency,[1],inactive
same,Potency,[2],inactive
same,Potency,[4],inactive
CC(=O)Nc1sc2c(c1-c1ccc(N3CCN(C(C)=O)CC3)nc1)CCNC2,Potency,[1],inactive
same,Potency,[2],12.7 µM (active)
same,Potency,[3],7.98 µM (active)
same,Potency,[4],inactive
CNc1ncc(-c2cccc3ccccc23)o1,Potency,[1],inactive
same,Potency,[2],25.2 µM (active)
same,Potency,[3],10.1 µM (active)
same,Potency,[4],inactive
c1c[nH]c(C2CCN(c3ncc(-c4ccc5c(c4)OCCCO5)s3)CC2)n1,Potency,[1],inactive
same,Potency,[2],5.04 µM (active)
same,Potency,[3],4 µM (active)
same,Potency,[4],inactive
same,Potency,[5],1.79 µM (active)
CC(C)(C)OC(=O)N[C@@H](Cc1ccc(O[S+](=O)([O-])c2cccnc2)cc1)C(=O)N1CCN(c2ccccc2)CC1,Potency,[1],inactive
same,Potency,[2],28.3 µM (active)
same,Potency,[3],15.9 µM (active)
same,Potency,[4],inactive
CC(=O)N1CCN(c2ccc(NCc3ccccc3)cc2)CC1,Potency,[1],inactive
same,Potency,[2],12.7 µM (active)
same,Potency,[3],11.3 µM (active)
same,Potency,[5],10.1 µM (active)
Cc1ccc(CNc2cccc(N3CCCCC3)c2)cc1,Potency,[1],inactive
same,Potency,[2],22.5 µM (active)
same,Potency,[4],inactive
CNC(=O)C1=C(C)NC(Nc2nc3ccccc3o2)=NC1c1[nH]ncc1Cl (stereo unspecified),Potency,[1],inactive
same,Potency,[2],inactive
same,Potency,[4],inactive
CC(C)(C)OC(=O)N1CCN(c2ccc(NCc3occc3-c3ccc(C#N)cc3)cc2)CC1,Potency,[1],inactive
same,Potency,[2],20.1 µM (active)
same,Potency,[3],12.7 µM (active)
same,Potency,[5],11.3 µM (active)
Cc1ccnc(NC(=S)N[C@@H]2CCN(c3cccc(C(F)(F)F)c3)C2)c1,Potency,[1],inactive
same,Potency,[2],inactive
same,Potency,[4],inactive
COc1ccc(Nc2cc(O)c3ncccc3c2)cc1,Potency,[1],inactive
same,Potency,[2],0.0357 µM (active)
same,Potency,[3],inactive
same,Potency,[5],inactive
O=C(C(NS(=O)(=O)c1ccc2[nH]c(=O)ccc2c1)c1cccc(C(F)(F)F)c1)N(Cc1ccco1)Cc1cccs1 (stereo unspecified),Potency,[1],inactive
same,Potency,[2],25.2 µM (active)
same,Potency,[3],12.7 µM (active)
same,Potency,[4],inactive
same,Potency,[5],inactive
Cc1ccc2nc3sc(C(=O)N4CCOCC4)cc3cc2c1,Potency,[1],inactive
same,Potency,[2],25.2 µM (active)
same,Potency,[4],inactive
O=C1CCCC2=C1C1(CCC1)N=C(Nc1nc3ccccc3o1)N2,Potency,[1],inactive
same,Potency,[2],12.7 µM (active)
same,Potency,[3],7.98 µM (active)
same,Potency,[4],inactive
same,Potency,[5],inactive
O=C(O)c1ccc(O)c2ncc(NC3CCNC3)cc12 (stereo unspecified),Potency,[1],inactive
same,Potency,[2],inactive
same,Potency,[3],3.57 µM (active)
same,Potency,[4],inactive
same,Potency,[5],inactive
NC(=O)C1CCN(c2ncc(-c3ccc4c(c3)OCCCO4)s2)CC1,Potency,[1],inactive
same,Potency,[2],inactive
same,Potency,[3],3.57 µM (active)
same,Potency,[4],inactive
CC1(C)N=C(Nc2nc3ccccc3o2)NC2=C1C(=O)CCC2,Potency,[1],inactive
same,Potency,[2],inactive
same,Potency,[4],inactive
CN1CCN(c2ccc(NC(=O)c3cccs3)cn2)CC1,Potency,[1],inactive
same,Potency,[2],22.5 µM (active)
same,Potency,[3],12.7 µM (active)
same,Potency,[4],inactive
Oc1cc(NCc2ccc(F)cc2)cc2cccnc12,Potency,[1],inactive
same,Potency,[2],1.59 µM (active)
same,Potency,[3],inactive
same,Potency,[5],7.12 µM (active)
Oc1ccc(CNc2cc(Cl)ccn2)c2cccnc12,Potency,[1],inactive
same,Potency,[2],3.57 µM (active)
same,Potency,[3],12.7 µM (active)
same,Potency,[5],8.96 µM (active)
C/C=C/c1ccc2oc(-c3ccc(O)c(OC)c3)c(C)c2c1,Potency,[1],inactive
same,Potency,[2],1.01 µM (active)
same,Potency,[3],25.1 µM (active)
same,Potency,[5],17.9 µM (active)
COc1cc(O)ccc1OCCNCC(O)COc1cccc2[nH]c3ccccc3c12 (stereo unspecified),Potency,[1],inactive
same,Potency,[2],12.7 µM (active)
same,Potency,[4],3.16 µM (active)
COc1ccc(C(=O)N(Cc2ccccc2)Cc2ccco2)c(O)c1,Potency,[1],inactive
same,Potency,[2],14.2 µM (active)
same,Potency,[3],25.2 µM (active)
same,Potency,[4],inactive
O=C1Nc2ccccc2/C1=C\c1ccc([N+](=O)[O-])cc1,Potency,[1],inactive
same,Potency,[2],17.8 µM (active)
same,Potency,[3],2.83 µM (active)
same,Potency,[4],inactive
Cc1ccc(CNc2ccc(N3CCNCC3)cc2)cc1,Potency,[1],inactive
same,Potency,[2],14.2 µM (active)
same,Potency,[3],10.1 µM (active)
same,Potency,[5],11.3 µM (active)
CCN(CC)C(=O)CC(c1ccc2c(c1)OCO2)c1c(O)cc(OC)cc1OC (stereo unspecified),Potency,[1],inactive
same,Potency,[2],inactive
same,Potency,[3],inactive
same,Potency,[4],inactive
COc1ccc(-c2ccc(=O)n(CC(=O)NCCc3ccccc3)n2)cc1,Potency,[1],inactive
same,Potency,[2],1.58 µM (active)
same,Potency,[3],15.8 µM (active)
same,Potency,[4],inactive
same,Potency,[5],inactive
COc1ccc(CNc2ccc(S(=O)(=O)Nc3nccs3)cc2)cc1O,Potency,[1],inactive
same,Potency,[2],5.65 µM (active)
same,Potency,[3],6.34 µM (active)
same,Potency,[4],inactive
same,Potency,[5],7.12 µM (active)
CN(C)c1cccc(-c2cnc(N3CCC(C(N)=O)CC3)nc2)c1,Potency,[1],inactive
same,Potency,[2],22.5 µM (active)
same,Potency,[3],12.7 µM (active)
same,Potency,[5],11.3 µM (active)
C=CCNc1nnc(-c2cccc3ccccc23)o1,Potency,[1],inactive
same,Potency,[2],10.1 µM (active)
same,Potency,[3],8.96 µM (active)
same,Potency,[5],7.98 µM (active)
CCS(=O)(=O)N(Cc1cccnc1)c1cccc(-c2ccc(C#N)cc2)c1,Potency,[1],inactive
same,Potency,[6],6.31 µM (active)
N#Cc1ccc2[nH]c(O)c(-c3ccc(CN4CCOCC4)cn3)c2c1,Potency,[1],inactive
same,Potency,[6],10 µM (active)
Cc1occc1-c1ccc2ncnc(NCc3ncc[nH]3)c2c1,Potency,[1],inactive
same,Potency,[2],4 µM (active)
same,Potency,[4],inactive
Cc1cc(C)c(Nc2ccnc(Nc3ccc(C#N)cc3)n2)c(C)c1,Potency,[1],inactive
same,Potency,[6],inactive
same,Potency,[4],inactive
COc1ccccc1OCCNCC(O)CCOc1cccc2[nH]c3ccccc3c12 (stereo unspecified),Potency,[1],inactive
same,Potency,[6],inactive
same,Potency,[4],inactive
NNc1ccc(NC(=O)c2cccs2)cn1,Potency,[1],inactive
same,Potency,[2],11.3 µM (active)
same,Potency,[4],inactive
O=C(NC1CCN(CCCCC2(C(=O)NCC(F)(F)F)c3ccccc3-c3ccccc32)CC1)c1ccccc1-c1ccc(C(F)(F)F)cc1,Potency,[1],inactive
same,Potency,[6],inactive
same,Potency,[4],inactive
CC(=O)NC(c1cccs1)c1cc(Br)c2cccnc2c1O (stereo unspecified),Potency,[1],inactive
same,Potency,[2],10.1 µM (active)
same,Potency,[4],inactive
COc1ccc(NS(=O)(=O)c2sc3ccc(Cl)cc3c2C)cc1N1CCNCC1,Potency,[1],inactive
same,Potency,[6],inactive
same,Potency,[4],inactive
Cc1nc2ccc(CN(C)c3ccc(C(=O)NC(CCC(=O)O)C(=O)O)s3)cc2c(=O)[nH]1 (stereo unspecified),Potency,[1],inactive
same,Potency,[6],inactive
same,Potency,[4],inactive
N#Cc1ccc(COc2ccc(-c3cccc4nc(NC(=O)C5CC5)nn34)cc2)cn1,Potency,[1],inactive
same,Potency,[6],inactive
same,Potency,[4],inactive
C[C@]12CC[C@@H]3c4ccc(O)c(O)c4CC[C@H]3[C@@H]1CCC2=O,Potency,[1],15.8 µM (active)
same,Potency,[2],15.9 µM (active)
same,Potency,[5],1.59 µM (active)
CNC1CN(c2ccc3c(=O)c(C(=O)O)cn(-c4nccs4)c3n2)CC1OC (stereo unspecified),"activity change, negative = inhibition",[1],2.97% [at 11.2 µM]
same,"activity change, negative = inhibition",[6],-0.123% [at 20.1 µM]
same,"activity change, negative = inhibition",[4],-3.75% [at 11.2 µM]
C[C@@H](NC(=O)C(=O)c1c[nH]c2ccc([N+](=O)[O-])cc12)c1ccccc1,Potency,[1],inactive
same,Potency,[6],inactive
same,Potency,[4],inactive
Cc1cnc(-c2ccccc2N(C)C)nc1NCc1ccc(-c2cccnc2)cc1,Potency,[1],inactive
same,Potency,[2],3.55 µM (active)
same,Potency,[4],inactive
same,Potency,[5],14.2 µM (active)
CC[C@H](/C=C/[C@@H](C)[C@H]1CC[C@H]2[C@@H]3CC=C4C[C@@H](O)CC[C@]4(C)[C@H]3CC[C@]12C)C(C)C,"activity change, negative = inhibition",[1],-2.53% [at 5.59 µM]
same,"activity change, negative = inhibition",[6],-13.7% [at 9.14 µM]
same,"activity change, negative = inhibition",[4],15.3% [at 5.59 µM]
COc1ccc(C2NC(=O)c3ccccc3N2)cc1COc1ccc(NC(C)=O)cc1 (stereo unspecified),Potency,[1],inactive
same,Potency,[2],inactive
same,Potency,[4],inactive
Cc1cc(C)nc(NC(=S)N2CCN(c3ccc4nonc4c3)CC2)c1,Potency,[1],inactive
same,Potency,[2],15.9 µM (active)
same,Potency,[4],inactive
same,Potency,[5],11.3 µM (active)
NC(=O)C1CCN(c2nc(-c3ccccc3-c3ccccc3)cs2)CC1,Potency,[1],inactive
same,Potency,[2],2.83 µM (active)
same,Potency,[5],3.18 µM (active)
Cc1ccc(NC(=O)CN2C(=O)N/C(=C\c3ccco3)C2=O)cc1,Potency,[1],inactive
same,Potency,[2],4.49 µM (active)
same,Potency,[4],inactive
Cc1ccnc(NC(=S)N2CCN(c3ccc4ccccc4n3)CC2)c1,Potency,[1],2.82 µM (active)
same,Potency,[2],11.3 µM (active)
same,Potency,[5],3.18 µM (active)
C=CC(=O)Nc1cccc(CN2C(=O)N(c3c(Cl)c(OC)cc(OC)c3Cl)Cc3cnc(NCCCCN(CC)CC)nc32)c1,Potency,[1],inactive
same,Potency,[6],inactive
same,Potency,[4],inactive
CC(NC(=O)Cc1cc(F)cc(F)c1)C(=O)NC1C(=O)N(C)c2ccccc2-c2ccccc21 (stereo unspecified),Potency,[1],inactive
same,Potency,[6],inactive
same,Potency,[4],inactive
Cc1ccc(S(=O)(=O)Nc2ccc(NS(=O)(=O)c3ccc(C)cc3)c3ncccc23)cc1,Potency,[1],inactive
same,Potency,[2],15.9 µM (active)
same,Potency,[4],inactive
same,Potency,[5],inactive
Cc1cc(C)nc(NC(=S)N2CCN(c3cccc4[nH]ccc34)CC2)c1,Potency,[1],inactive
same,Potency,[2],7.12 µM (active)
same,Potency,[4],inactive
same,Potency,[5],8.96 µM (active)
Cc1ccc(C(=O)N(CCCN)C(c2nc3cc(Cl)ccc3c(=O)n2Cc2ccccc2)C(C)C)cc1 (stereo unspecified),Potency,[1],inactive
same,Potency,[6],inactive
same,Potency,[4],inactive
O=C(CCCCCCC(=O)Nc1ccc(C2OC(CSc3nc(-c4ccccc4)c(-c4ccccc4)o3)CC(c3ccc(CO)cc3)O2)cc1)NO (stereo unspecified),Potency,[1],inactive
same,Potency,[6],10 µM (active)
COc1cc(/C=C/C(=O)N2CCN(CC(=O)N3CCCC3)CC2)cc(OC)c1OC,Potency,[1],inactive
same,Potency,[6],inactive
same,Potency,[4],inactive
CC(C)n1cnc2c(Nc3cccc(Cl)c3)nc(NCCO)nc21,Potency,[1],inactive
same,Potency,[6],inactive
same,Potency,[4],inactive
O=C(Nc1ncc(SCCN2CCCC2)s1)C1(c2ccc(S(=O)(=O)C3CC3)cc2)CC1C1CCCCC1 (stereo unspecified),Potency,[1],inactive
same,Potency,[6],inactive
same,Potency,[4],inactive
Cc1cc(C)nc(NCc2ccc(O)c3ncccc23)c1,Potency,[1],11.2 µM (active)
same,Potency,[2],5.04 µM (active)
same,Potency,[5],11.3 µM (active)
